Several values for one entry are separate records, joined by “and”; a condition that tells them apart may be missing. Equal values may be shown once. Results filed as inconclusive are left out. A call without a number means that no potency is given here. Activity calls are given as the source filed them. Calls come from the whole dose curve.
Potency is the fitted concentration of half-maximal effect.

Chain of Cytochrome P450 1A2 (Homo sapiens) (P05177 whole entry, looked up): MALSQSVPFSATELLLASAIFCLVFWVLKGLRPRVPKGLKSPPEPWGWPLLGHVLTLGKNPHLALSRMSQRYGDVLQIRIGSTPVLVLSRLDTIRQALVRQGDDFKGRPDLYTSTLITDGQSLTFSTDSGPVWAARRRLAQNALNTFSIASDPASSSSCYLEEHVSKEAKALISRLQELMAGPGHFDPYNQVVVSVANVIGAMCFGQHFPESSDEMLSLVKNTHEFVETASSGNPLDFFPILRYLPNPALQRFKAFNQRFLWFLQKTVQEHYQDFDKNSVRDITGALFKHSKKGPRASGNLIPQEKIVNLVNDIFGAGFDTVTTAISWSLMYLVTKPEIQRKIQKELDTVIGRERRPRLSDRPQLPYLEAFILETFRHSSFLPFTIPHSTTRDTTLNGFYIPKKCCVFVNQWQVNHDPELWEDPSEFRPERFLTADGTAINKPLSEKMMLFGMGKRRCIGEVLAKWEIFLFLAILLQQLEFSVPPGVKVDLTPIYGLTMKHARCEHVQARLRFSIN

In the assay the target is Cytochrome P450 1A2 (Homo sapiens) (UniProt P05177). Nature of the assay: p450-cyp1a2 (AID 410). The conditions noted are these: recombinant CYP1A2, luciferin-ME demethylation, luminescence; series mostly up to 57 µM. On the procedure:
The P450 gene superfamily is involved in metabolism and the clearance of xenobiotics. This assay used human CYP1A2 to measure the demethylation of luciferin 6' methyl ether (Luciferin-ME; Promega-Glo) to luciferin. The luciferin is then measured by luminescence after the addition of a luciferase detection regeant. Luciferin-ME concentration in the assay was equal to its Km for CYP1A2.
NCGC Assay Protocol Summary:
Two uL of enzyme and substrate mix (final concentrations: 20nM CYP1A2, 100uM Luciferin-ME, 100mM KPO4) were dispensed into a white, solid bottom 1536-well microtiter plate. 23nL of compound was transferred by a pin tool. The plate was incubated at room temperature for 10 min. Two uL of an NADPH regeneration solution (Promega supplied reagent) was dispensed and the reaction was allowed to continue for 60 min at room temperature. Then the reaction was stopped by reconstituted detection reagent. After another 20 min of incubation the plate was read on the ViewLux (Perkin Elmer) at 60 sec exposure and 2x2 binning. This protocol was carried out with Promega-Glo reagents and further information can be found at http://www.promega.com/tbs/tb325/tb325.pdf. Data were normalized to the to AC100 inhibition (57 uM furafylline).
Turning to `O=c1c(-c2ccc(O)cc2)coc2cc(O)ccc12`, the Potency was 15.8 µM (active). Consider `C[C@@H](O)[C@H]1C(=O)N2C(C(=O)O)=C(S[C@@H]3CN[C@H](C(=O)N(C)C)C3)[C@H](C)[C@H]12`, for which the Potency result was “inactive”. Turning to `CCCNC(=O)NS(=O)(=O)c1ccc(Cl)cc1`, the Potency result is “inactive”. `CCN(CC)CCOC(=O)c1ccc(N)cc1`: the Potency entry was “inactive”.

With `CS(=O)c1ccc(-c2nc(-c3ccc(F)cc3)c(-c3ccncc3)[nH]2)cc1` (stereo not drawn), the Potency is 631 nM (active) and 3.98 µM (active).

Turning to `O=C1NCC2(CCN(CCc3ccccc3)CC2)O1`, the Potency result was “inactive”. For the compound `COc1ccc(-c2coc3cc(O)ccc3c2=O)cc1`, the Potency was 0.631 µM (active). Consider `COc1ccc(Cc2nccc3cc(OC)c(OC)cc23)cc1OC`, for which the Potency was 25.1 µM (active) and 10 µM (active) and 31.6 µM (active). For the compound `CCCCC1C(=O)N(c2ccccc2)N(c2ccccc2)C1=O`, the Potency result is “inactive”. On to `CCCCCCCCCCCC1=C(O)C(=O)C=C(O)C1=O`, for which the Potency result is “inactive”.

For `NCCS`, the Potency result was “inactive”.

`C[N+](C)(C)CC(=O)O`: the Potency entry was “inactive”. As to `CCN1CCC[C@H]1CNC(=O)c1cc(S(N)(=O)=O)ccc1OC`, the Potency result is “inactive”. On to `CC(=O)CCCCn1c(=O)c2c(ncn2C)n(C)c1=O`, for which the Potency is 31.6 µM (active) and 12.6 µM (active). With `COCCCCC(=NOCCN)c1ccc(C(F)(F)F)cc1`, the Potency was 158 nM (active) and 39.8 nM (active) and 15.8 nM (active). As to `COc1ccc(-c2coc3cc(O)cc(O)c3c2=O)cc1`, the Potency is 3.98 µM (active). For the compound `Clc1ccc(Cn2c(CN3CCCC3)nc3ccccc32)cc1`, the Potency was 10 µM (active) and 3.98 µM (active). The same measure for `CC1(C)CCC2=C(O1)c1ccccc1C(=O)C2=O`: 3.98 µM (active); for `COc1ccccc1N1CCN(CCCNc2cc(=O)n(C)c(=O)n2C)CC1`: “inactive”; for `CC(=O)c1ccc(S(=O)(=O)NC(=O)NC2CCCCC2)cc1`: “inactive”. With `O=c1cc(-c2ccccc2)oc2cc(O)c(O)c(O)c12`, the Potency is 398 nM (active) and 501 nM (active).

Regarding `CC(C)[C@H](CO)Nc1nc(Nc2ccc(C(=O)O)c(Cl)c2)c2ncn(C(C)C)c2n1`, the Potency result was “inactive”. As to `O=C1NC(=O)C(c2ccccc2)(c2ccccc2)N1`, the Potency entry is “inactive”.

As for `C[N+](C)(C)CCCCCC[N+](C)(C)C`, the Potency result was “inactive”. On to `CCN(CC)C(=O)c1ccc(O)c(OC)c1`, for which the Potency is 12.6 µM (active). The same measure for `COc1cccc(-c2cc(=O)c3ccccc3o2)c1N`: 3.16 µM (active) and 200 nM (active); for `c1cc(-c2sc(-c3ccncc3)c(-c3ccncc3)c2-c2ccncc2)ccn1`: 3.16 µM (active).

Regarding `CC(C)OC(=O)C(C)(C)Oc1ccc(C(=O)c2ccc(Cl)cc2)cc1`, the Potency is 12.6 µM (active) and 5.01 µM (active).
